# An excerpt weighted towards active compounds, which were near 2.9% of everything screened.
# TSG101-PTAP inh = blocks PTAP/TSG101 interaction to inhibit HIV-1 budding. 340,000 tested, under 10 active. Potency, µM (doses to about 115 µM), inactives show at the top dose activity change, negative = inhibition, hits mostly inhibitors. Fluorescence polarization, FITC-PTAP peptide / Tsg101 binding. AID 493005; active = well fitted inhibition curve with a large enough effect in the main read-out, with a control signal flat, not every such curve was filed as active; inconclusive = small, poorly fitted or top-dose-only effect, or effect the other way, or a change in a side signal; inactive = no such curve, though single readings can be large or run the other way; also: potency is read from the fitted curve at half-maximal effect; % of control where 0% means no effect
# Target sequence (Q99816 whole entry, looked up): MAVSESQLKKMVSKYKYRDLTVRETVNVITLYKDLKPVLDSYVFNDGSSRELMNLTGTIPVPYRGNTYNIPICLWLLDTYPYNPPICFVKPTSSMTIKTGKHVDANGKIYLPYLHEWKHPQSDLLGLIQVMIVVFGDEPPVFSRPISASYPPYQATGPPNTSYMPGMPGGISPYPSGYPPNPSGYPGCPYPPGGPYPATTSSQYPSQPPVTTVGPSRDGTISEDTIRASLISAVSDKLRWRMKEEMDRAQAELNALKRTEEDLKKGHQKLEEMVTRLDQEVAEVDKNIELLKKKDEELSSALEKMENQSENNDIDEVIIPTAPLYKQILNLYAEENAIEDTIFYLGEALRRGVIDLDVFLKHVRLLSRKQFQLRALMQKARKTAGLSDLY
#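 Steps: Tsg101 binding domain dispensed (10 uM final), compounds pinned in DMSO, FITC-labeled PTAP-motif peptide added (50 nM final); after 20 min binding at room temperature, polarization measured.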
# D3 antag = antagonists of human D3 dopamine receptor; 2.5% of 360,000 active; AID 652054; P35462; D3R cells, DiscoveRx beta-arrestin luminescence, antagonist mode; active compounds read low; max response, negative = inhibition, %; in the data active = max response below about -50%; inconclusive = no clear call, values can overlap the other calls; also: % is scaled to controls: 0 for no effect and ±100 for the full control effect
# Target sequence (P35462 whole entry, looked up): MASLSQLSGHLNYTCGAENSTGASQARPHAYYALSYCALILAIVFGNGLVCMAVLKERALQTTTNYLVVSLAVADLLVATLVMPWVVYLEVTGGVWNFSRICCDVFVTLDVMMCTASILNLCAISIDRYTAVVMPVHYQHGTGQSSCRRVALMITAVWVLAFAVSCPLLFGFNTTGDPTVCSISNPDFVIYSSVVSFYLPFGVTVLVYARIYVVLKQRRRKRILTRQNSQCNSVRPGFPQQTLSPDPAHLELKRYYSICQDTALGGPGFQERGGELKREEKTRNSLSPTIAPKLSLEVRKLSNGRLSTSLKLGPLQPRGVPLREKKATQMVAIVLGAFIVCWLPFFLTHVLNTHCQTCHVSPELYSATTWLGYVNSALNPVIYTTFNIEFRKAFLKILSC
#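 Cells expressing the human receptor were seeded at 1500 cells/well, incubated overnight at 37 degrees C in 5% CO2, then exposed to library compounds with dopamine controls for 90 minutes at 37 degrees C before luminescent detection.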
# D3 ag = agonists of human D3 dopamine receptor | AID 652048 | P35462 | 0.58% of 410,000 active | max activation, % | D3R DiscoveRx beta-arrestin cells, luminescence, 90 min; in the data active = max activation above about 30%; also: 0% is about no effect
#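 Agonist-mode cell screen: cells plated at 1500/well and incubated overnight at 37 °C, then exposed to library compounds for 90 min at 37 °C. Detection reagent was added for 30–60 min at room temperature, and luminescence was read.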
# Mm-Cpn inhibitor = blocks the Methanococcus maripaludis chaperonin Mm-Cpn. Potency, µM (series often up to 76.9 µM), inactives show top-dose activity, negative = inhibition, actives largely listed as inhibitors. purified Mm-Cpn ATPase, ADP Transcreener TR-FRET. 0.031% of 330,000 active; active = well fitted inhibition curve with a large enough effect; inconclusive = small, poorly fitted or top-dose-only effect; also: potency is read from the fitted curve at half-maximal effect; % is scaled to controls: 0 for no effect and ±100 for the full control effect; nearly all actives have a fitted effect of over 80% in size
#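 Eu-cryptate anti-ADP/ADP-d2 competition gives a ratio inversely related to ADP. Enzyme at 25 nM was pre-exposed to compound for 10 min, then given 10 uM ATP for 30 min, 37°C throughout.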
# Rango-impB inh = Rango-importin beta binding inhibition | Q14974 | Potency, µM (series often up to 92.2 µM), inactives show at the top dose inhibition of complex formation | Rango CFP/YFP FRET sensor + importin beta, 45 min | 0.031% of 340,000 active;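 also: potency is read from the fitted curve at half-maximal effect; 0% = DMSO wells and 100% = buffer wells lacking importin beta; nearly all actives have a fitted effect of over 15% in size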
#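 FRET biosensor (snurportin 1 IBB flanked by EYFP and cerulean), 50 nM, with compound 5 min, then 0.125 microM importin beta in PBS, 1 mM DTT, 0.02% Tween-20, 0.1% BSA. CFP/YFP ratio read after 45 min at room temperature; pre-read flags interference.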
# Rango dissoc inh = inhibitors of RanGTP-induced Rango-importin beta complex dissociation; Potency, µM (titrated, usually from 46.1 µM), without a hit: at the top dose activity change, negative = inhibition; Biochemical FRET Rango-importin beta, RanGTP-induced dissociation; O95149+P62826; 0.071% of 340,000 active; also: potency is read from the fitted curve at half-maximal effect; % of control where 0% means no effect; nearly all actives have a fitted effect of over 45% in size
#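 FRET read at 45 min, room temperature: inhibitors block the CFP/YFP signal rise when RanGTP (0.6 uM Ran, 2 mM GTP, 0.2 uM RCC1) frees Rango (0.1 uM) from importin beta (0.25 uM). Pre-read after 5 min compound exposure flags interference.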
# The depositor's hits bear a star; ? = inconclusive; nt = no result shown. Unless noted, calls follow the shape of the full dose curve.
SMILES,TSG101-PTAP inh,D3 antag,D3 ag,Mm-Cpn inhibitor,Rango-impB inh,Rango dissoc inh
COc1cccc(NC(=O)c2nc(S(C)(=O)=O)ncc2Cl)c1,0.6%,-108.7*,-33.3,-2.4%,-1.6%,3.1%
CCOc1cccc2sc(N(CCN(C)C)C(=O)c3cc4ccccc4cc3OC)nc12,-7.3%,-70.6*,-14.9,0.9%,1.0%,-7.3%
CS(=O)(=O)N1CCCCC1c1cc(C(=O)NCc2ccc(F)cc2)no1 (stereo not given),nt,-87.8*,-12.8,nt,nt,nt
c1ccc2nc(N3CCN(Cc4ccc5c(c4)OCO5)CC3)cnc2c1,0.5%,?,-11.8,-1.3%,-1.1%,-1.7%
Oc1c(CN2CCc3ccccc3C2)cc(Cl)c2cccnc12,-10.9%,-138.9*,-24.8,0.0%,?,?
CCOC(=O)c1ccc(N2C(=O)c3n[nH]c(-c4cccs4)c3C2c2ccc(O)c(OC)c2)cc1 (stereo not given),nt,nt,-21.2,nt,nt,nt
COc1ccc(-c2c(C)nn3c(C(F)(F)F)cc(-c4ccccc4)nc23)cc1,nt,nt,7.1,nt,nt,nt
COc1ccc([N+](=O)[O-])cc1NC(=O)C(C)N1CCCC1 (stereo not given),-2.5%,-62.3*,-22.7,-3.3%,-2.3%,-0.7%
O=C1c2cc([N+](=O)[O-])cc3cc([N+](=O)[O-])cc(c23)C(=O)N1c1ccccn1,-3.7%,-76.4*,-40.3,-0.3%,-0.7%,9.0%
CS(=O)(=O)N1CCC(N2CCN(Cc3ccccc3)C(=O)C2=O)CC1,nt,nt,-2.5,nt,nt,nt
Cc1cccc(C(=O)N2CCN(Cc3ccc4c(c3)OCO4)CC2)c1,-0.8%,-80.5*,-12.0,0.5%,3.0%,-8.6%
COc1ccc(CNC(=O)C2Cc3cc(S(=O)(=O)N4CCCCCC4)ccc3N2C(C)=O)cc1 (stereo not given),nt,nt,4.5,nt,nt,nt
CC(C)n1cnc(S(=O)(=O)N2CCCC(C(=O)NCc3ccccc3Cl)C2)c1 (stereo not given),nt,nt,-17.6,nt,nt,nt
COc1ccc(NC(=O)CN2CCN(CC(=O)Nc3ccccc3Cl)CC2)c(OC)c1,1.1%,26.6,30.4*,-0.6%,-1.3%,-1.7%
CC(=O)Nc1cc(C(=O)N2CCCC2)ccc1Sc1ccc(C)cc1,-8.9%,34.4,41.4*,0.1%,0.6%,9.7%
CCn1c(Cl)c(C=O)s/c1=N\S(=O)(=O)c1ccccc1,-3.4%,-121.9*,-23.7,-1.8%,1.2%,5.7%
COc1cccc(OCCNCc2ccccc2)c1,0.9%,-79.0*,-15.2,-0.4%,0.7%,1.3%
Cc1ccc(-c2nc(Cn3c(SCc4ccc(F)cc4)nc4cccnc43)c(C)o2)cc1,nt,nt,0.7,nt,nt,nt
COc1ccc(CCC(=O)NNC(=O)Nc2ccc(OC)c(OC)c2)cc1,-3.5%,4.5,1.7,2.0%,-0.4%,6.8%
CCN1CCN(Cc2c(C)[nH]c3ccc(OC)cc3c2=O)CC1,1.6%,-53.1*,3.4,1.6%,3.0%,2.7%
O=C1c2[nH]nc(-c3ccccc3O)c2C(c2ccc(Cl)cc2)N1CCc1ccccc1 (stereo not given),nt,nt,9.7,nt,nt,nt
COc1ccc(C2C(C(=O)c3cccs3)=C(O)C(=O)N2c2nnc(C)s2)cc1OC (stereo not given),?,-9.5,1.6,-0.7%,?,?
Cc1ccc(NC(=O)CN2CCN(c3ccccn3)CC2)cc1S(=O)(=O)N(C)C,-4.2%,69.8,61.7*,3.9%,-0.5%,14.2%
C=CCN=c1scc(-c2ccco2)n1/N=C/c1ccc(O)c(O)c1O,-1.4%,46.9,183.9*,-1.8%,-0.1%,-11.9%
Cc1ccc(CNC(=O)CCCCCn2c(=O)c3sccc3n(CC(=O)N3CCCCC3C)c2=O)cc1 (stereo not given),nt,nt,4.3,nt,nt,nt
SMILES,TSG101-PTAP inh,D3 antag,D3 ag,Mm-Cpn inhibitor,Rango-impB inh,Rango dissoc inh
O=C(Cn1nc(-c2ccccc2)nc(Cc2ccccc2)c1=O)Nc1ccccc1,nt,nt,11.5,nt,nt,nt
COc1ccccc1S(=O)(=O)Cc1ccc(C(=O)NCCCN2CCN(c3ccc(F)cc3)CC2)o1,-4.1%,-77.1*,-6.3,0.0%,6.1%,-13.9%
Oc1cc2c(cc1CN1CCN(c3ncccn3)CC1)OCO2,-1.3%,-14.7,42.1*,3.3%,-0.2%,7.6%
COc1cccc(-c2cnc3c(NC=O)cc(-c4cccc(C(=O)N(C)C)c4)cn23)c1,nt,3.5,71.8*,nt,nt,nt
CCOc1ccc(C2c3[nH]c4ccccc4c3CCN2C(=O)CCc2ccccc2)cc1 (stereo not given),nt,nt,-23.4,nt,nt,nt
COc1cccc(CC2(CO)CCN(Cc3cn(C)nc3C)CC2)c1,-3.6%,1.4,-10.4,1.2%,-4.1%,-1.0%
Fc1ccc(N2CCN(C3CCC(c4ccccc4)CC3)CC2)cc1 (stereo not given),-0.6%,-81.6*,-12.5,0.0%,2.9%,3.6%
Cc1ccc(CN2CCN(C(=O)c3ccco3)CC2)cc1,-0.4%,0.0,30.7*,1.5%,3.0%,4.8%
COc1ccc(-c2noc(CN(C(=O)c3ccc(C)cc3C)C(C)C)n2)cc1,nt,nt,-8.0,nt,nt,nt
Cn1c(=O)c2sccc2n2c(CCCC(=O)NC3CCCCC3)nnc12,nt,nt,-8.5,nt,nt,nt
Nc1c(SCCC(=O)O)ccc2c1C(=O)c1ccccc1C2=O,-4.9%,-56.2*,-8.3,-15.7%,0.0%,0.4%
C(=C\c1ccccc1)/CN1CCN(C(c2cc3ccccc3o2)c2nnnn2-c2ccc3c(c2)OCCO3)CC1 (stereo not given),nt,-89.0*,-20.6,nt,nt,nt
CCCC(=O)Nc1ccc2c(c1)nc(CCN1CCN(c3ccccn3)CC1)n2C,-1.8%,-5.1,57.0*,-1.3%,-1.2%,-14.5%
CCCn1c2ccccc2c2cnn(CC(=O)Nc3cccc(C(=O)OCC)c3)c(=O)c21,nt,nt,-9.6,nt,nt,nt
CCN1CCc2nc3sc(C(=O)c4ccccc4)c(N)c3cc2C1,nt,nt,-3.2,nt,nt,nt
O=C(CSc1oc(-c2ccc(F)cc2)nc1S(=O)(=O)c1ccc(Cl)cc1)c1ccccc1,nt,nt,5.4,nt,nt,nt
COC(=O)c1sc(-c2ccccc2)cc1NC(=O)c1cccc(F)c1,nt,nt,9.1,nt,nt,nt
CCOc1c(Cl)cc(/C=C/C(=O)N(CC)CC(=O)Nc2ccc(NC(C)=O)cc2)cc1OC,-7.4%,-52.7*,-8.7,-2.4%,-0.8%,6.2%
N=c1c(C(=O)NCc2ccco2)cc2c(=O)n3ccccc3nc2n1Cc1ccccc1,-4.8%,-51.4*,-10.4,-1.4%,?,?
COC(=O)C1=CC(C(=O)c2cccs2)=NN(c2ccc(OC)cc2)C1C(=O)OC (stereo not given),-6.7%,-55.9*,-8.4,-1.4%,6.6%,-11.0%
COc1cc(/C=N/NC(=O)c2nc(-c3ccccc3)n(-c3ccccc3)n2)ccc1O,-7.3%,5.6,-4.7,-2.1%,-0.7%,-2.6%
